Consider 64 compounds from PubChem BioAssay AID2314 (National Center for Advancing Translational Sciences (NCATS), 2010).

The campaign covered roughly 300,000 compounds. About 37,000 (12%) were called active. Rule as the data show it: active = max response mostly above about 13% (no sharp cut-off); inactive = mostly below about 14%. For the sample, actives were picked, then their nearest neighbours and some compounds at random.

A short description of this test: Cycloheximide Counterscreen for Small Molecule Inhibitors of Shiga Toxin. Also: read at 38.3 µM for the half of the compounds with a filed dose; 0% is about no effect. The note with it: cell reporter, cycloheximide protein synthesis inhibition counterscreen; stronger effect = higher value. Background: The purpose of a counterscreen is to sort out artefacts and off-target activity.
As to `O=C(N/N=C\c1cc2c(cc1Cl)OCO2)c1ccc(Br)s1`, the max response was -4.62% (inactive).

Regarding `COC(=O)c1ccc(/C=N/N2C(C)CCCC2C)cc1` (centres undefined), the max response is 32.3% (active).

As to `O=C(CN1CCOCC1)Nc1ccc(NC(=O)CN2CCOCC2)c(Cl)c1`, the max response was -4.13% (inactive).

Take `O=C(N/N=C/c1ccccn1)c1ccc(S(=O)(=O)N2CCCCCC2)cc1`: the max response was 73.8% (active).

Regarding `Cc1ccc(N2CCN(c3ccc(C)cc3)C2c2ccccn2)cc1`, the max response was 21.8% (active).

Take `C=CCn1c(=NC(=O)c2ccc(S(=O)(=O)N3CCCC3)cc2)sc2cc(NC(C)=O)ccc21`: the max response is -4.67% (inactive).

As for `COc1cc(CO)c(C2(CO)CCCC2)cc1OC`, the max response was -4.97% (inactive).

Regarding `CC1C(=O)C(C)C(c2ccc(O)cc2)NC1c1ccc(O)cc1` (centres undefined), the max response is -3.88% (inactive).

As to `CCOC(=O)c1c(-c2ccccc2)oc2cc(Br)c(O)cc12`, the max response was -1.41% (inactive).

Turning to `COc1ccc(S(=O)(=O)NCCc2cc3ccc(C)c(C)c3[nH]c2=O)cc1`, the max response is -6.24% (inactive).

With `CC(C)Oc1ccc(Oc2ccc(C(F)(F)F)cn2)cc1`, the max response was 10.2% (inactive).

As for `COc1ccc(CNc2ncnc3ccccc23)cc1`, the max response was -4.12% (inactive).

As for `Cc1ccc(S(=O)(=O)N(C)CC(=O)NC2CCCC2)cc1`, the max response was -2.07% (inactive).

For `C=CCOc1ccc(C(=O)Nc2ccccc2C(=O)N2CCCC2)cc1`, the max response is -1.61% (inactive).

Consider `O=c1cc(-c2ccc(O)cc2)oc2c([C@@H]3O[C@H](CO)[C@@H](O)[C@H](O)[C@H]3O)c(O)cc(O)c12`, for which the max response is -8.35% (inactive).

Regarding `Cc1cc(=O)[nH]c(S)c1C#N`, the max response was -1.97% (inactive).

As to `CCCCN=C1C([N+](=O)[O-])=CC=C2C1=NC1(CCCCC1)N2O`, the max response was 4.25% (inactive).

Consider `CCCc1nc(-c2cc3cc(C)ccc3[nH]c2=O)no1`, for which the max response is 2.4% (inactive).

Regarding `COc1ccc(NC(=O)c2ccc(OC)cc2)cc1`, the max response is 45.1% (active).

Consider `Nc1nonc1C(=O)NCCc1ccccc1`, for which the max response is 10.9% (inactive).

For the compound `COc1cc(/C=C2/C(=O)ON=C2C)ccc1OCc1ccccc1F`, the max response is 76% (active).

As for `CC1CCCCC1NC(=O)CO/N=C/c1ccc(OC(F)F)cc1` (centres undefined), the max response was 1.26% (inactive).

Turning to `CCOC(=O)Cc1csc(NC(=O)Nc2ccccc2)n1`, the max response is 21.8% (active).

Turning to `CCn1c(CSc2nc(C)cc(C)n2)nnc1SCC(N)=O`, the max response is -2.49% (inactive).

For `Cc1cccc2nc(CNc3ccc(F)cc3)cn12`, the max response was 33.7% (active).

With `N#Cc1c(-c2ccc(F)cc2)cc(C2CC2)nc1SCC(=O)c1cccs1`, the max response is -0.655% (inactive).

`O=C(O)C1CCCCC1C(=O)N1CCN(S(=O)(=O)c2ccc(F)cc2)CC1` (centres undefined): the max response is -2.39% (inactive).

`CCN(CC)CCn1c(/N=C/c2cc(Br)ccc2O)nc2ccccc21`: the max response is 8.52% (inactive).

Regarding `COc1ccc(NC(=O)CSCc2ccc([N+](=O)[O-])cc2)cc1OC`, the max response was -3.9% (inactive).

Regarding `COc1ccc(/C=N/NC(=O)c2ccccc2)cc1OS(=O)(=O)c1ccccc1`, the max response was 17.9% (active).

Consider `COc1ccc(N(CC(=O)NC2CCCCC2)S(=O)(=O)c2c(C)[nH]c(=O)[nH]c2=O)cc1`, for which the max response is -1.68% (inactive).

Consider `O=C(COc1ccc([N+](=O)[O-])cc1)Nc1cccc(C(=O)Nc2ccccc2C(=O)O)c1`, for which the max response was -6.64% (inactive).

Take `CC(C)c1ccc(NC(=O)C2CCCN(S(=O)(=O)c3cccnc3)C2)cc1` (centres undefined): the max response was 5.83% (inactive).

On to `CCOc1ccccc1NC(=O)COc1ccc(S(=O)(=O)N2CCCC2)cc1`, for which the max response is -2.13% (inactive).

Regarding `O=C(Nc1cccnc1)c1cc([N+](=O)[O-])ccc1Cl`, the max response was -2.56% (inactive).

For the compound `CCOc1ccc(S(=O)(=O)NCCSc2ccccc2)cc1`, the max response was -2.61% (inactive).

`CCC(=C/c1sc2ccc3ccccc3c2[n+]1C)/C=C1\Sc2ccc3ccccc3c2N1C`: the max response is -3.42% (inactive).

Turning to `C/C(=N\NC(=O)c1ccccc1C)c1ccc(N2CCOCC2)cc1`, the max response is 18.1% (active).

Turning to `O=C(OCCN=C1NS(=O)(=O)c2ccccc21)c1cccc([N+](=O)[O-])c1`, the max response is 0.837% (inactive).

`OC(CN=c1sc2ccccc2n1CC(O)COc1ccccc1)COc1ccccc1` (centres undefined): the max response is 0.416% (inactive).

Regarding `COC(=O)c1ccc(Oc2nc(Nc3ccc(F)cc3)nc(N3CCCC3)n2)cc1`, the max response was 0.283% (inactive).

For the compound `CC(C)(C)c1ccc(C(=O)NCc2nnc(SCC(=O)N3CCCc4ccccc43)n2-c2ccccc2)cc1`, the max response is -1.48% (inactive).

`CN(C)CCSc1nc(N)c2c3c(sc2n1)COC(C)(C)C3`: the max response is -2.73% (inactive).

Regarding `Cc1ccc2cc(C)c(N3CCC(C)CC3)nc2c1`, the max response was 23.2% (active).

For the compound `O=C(c1ccccc1F)N1CCN(S(=O)(=O)c2ccc(Br)cc2)CC1`, the max response was -10.6% (inactive).

For the compound `CN(C)c1ccc(/C=C2\NC(=S)N(Cc3ccccc3)C2=O)cc1`, the max response was 16.3% (active).

With `O=C(O)c1ccc(N/N=C/c2ccc3ncccc3c2)cc1`, the max response is 40% (active).

On to `O=C(O)c1ccccc1-c1ccccc1C(=O)Nc1nccs1`, for which the max response is -6.56% (inactive).

Regarding `Cc1cc(C)c2nc(SCCC#N)nc(C)c2c1`, the max response was 1.85% (inactive).

Turning to `O=C(N/N=C/c1ccc(O)cc1)/C(=C/c1ccc([N+](=O)[O-])cc1)NC(=O)c1ccccc1`, the max response is 5.92% (inactive).

Take `CN(Cc1ccc(F)cc1)C(=O)COc1ccc2ccccc2c1`: the max response is 20.1% (inactive).

For the compound `Cc1cc(C)cc(OCC(=O)NC(C)c2ccccc2)c1` (centres undefined), the max response is 4.02% (inactive).

For the compound `O=C(CCc1nc2ccccc2c(=O)[nH]1)OCC(=O)c1cccc(Cl)c1`, the max response is -1.24% (inactive).

For `COc1ccc(N(CC(=O)N2CCOCC2)S(=O)(=O)c2ccccc2)cc1Cl`, the max response is -0.709% (inactive).

Consider `COC(=O)C1=C(C(=O)c2ccc(C)cc2)C(c2ccccc2)n2nnnc2N1` (centres undefined), for which the max response was 2.04% (inactive).

Turning to `CCn1c(C)cc(=O)cc1-c1ccc(Cl)cc1`, the max response was -3.63% (inactive).

As to `CC(C)CCn1cnc2c1c(=O)n(CC(=O)NC(N)=O)c(=O)n2Cc1ccccc1`, the max response was -9.03% (inactive).

As for `O=C(NCCc1ccccc1)Oc1ccc(Cl)cc1`, the max response was 48.1% (active).

For the compound `CC(=O)Nc1ccc(Nc2c([N+](=O)[O-])cc(S(C)(=O)=O)cc2[N+](=O)[O-])cc1`, the max response is -3.33% (inactive).

In the case of `COc1ccc(C(=O)N/N=c2\oc3ccccc3cc2C(N)=O)cc1`, the max response is 45% (inactive).

Consider `NC(N)=Nc1nc(-c2ccccc2)c2cc(Cl)ccc2n1`, for which the max response is -10.2% (inactive).

As for `O=C(CCC(=O)c1cccs1)NC1CCCCCC1`, the max response was 21.2% (active).

`Cc1ccc(S(=O)(=O)Oc2ccc(/C=N/NC(=O)c3ccncc3)cc2)cc1`: the max response was 6.52% (inactive).

For the compound `O=C(COC(=O)c1ccc(S(=O)(=O)Nc2ccccc2)cc1)NCC1CCCO1` (centres undefined), the max response is -1.31% (inactive).
